For 16 compounds, growth results are on record in PubChem BioAssay (NCI).

Test in all cases: NCI-60 one-dose screen, 48 h (100 = growth as untreated, 0 = no growth, -100 = all killed)
Conditions in all cases: 10 µM unless noted

The test system of test [1] is MOLT-4 leukemia.
In test [2] the test system is SR leukemia.
Test [3] concerns RPMI-8226 leukemia.
Test [4] has as its system OVCAR-8 ovarian.
The test system of test [5] is OVCAR-5 ovarian.
Test [6] relates to OVCAR-4 ovarian.
Test [7] deals with SK-OV-3 ovarian.
Test [8] relates to IGROV1 ovarian.
Test [9] has as its system OVCAR-3 ovarian.
The test system of test [10] is HS 578T breast.
Test [11] concerns NCI/ADR-RES ovarian.
The test system of test [12] is T-47D breast.
For test [13], the system named is BT-549 breast.
Test [14] has as its system MDA-MB-435 melanoma.
Test [15] concerns SW-620 colon.
The subject of test [16] is HCC-2998 colon.
Test [17] concerns KM12 colon.
For test [18], the system named is MCF7 breast.
The subject of test [19] is HCT-116 colon.

The panel holds about 83,000 compounds, 20% with a hit somewhere; the sample as a whole holds those more often.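 The test compound was applied at a single concentration to cells in 96-well plates for 48 hours, and percent growth was recorded.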 A number with no mark means an inactive call. Activity calls are given as the source filed them. How the source made its calls: active means growth percent below 10; inactive means the rest.

For the compound `CC(=O)O[C@H](C[C@H](C(C)C)N(C)C(=O)[C@@H](NC(=O)[C@H]1CCCCN1C)C(C)C)c1nc(C(=O)N[C@@H](Cc2ccccc2)C[C@H](C)C(=O)O)c(C)s1`, the growth in test [1] was 20.7%; in [2] it was 7.46% (active); in [3], 25.1%; in test [4], 20.1%; in [5], 31%; in [6], 50.6%. In addition, the growth in test [7] is 6.87% (active); in [8], 31.1%; in test [9], 12.5%; in test [10], 21.1%; in [11] it was 1.59% (active); in test [12] it was 45.7%. The growth in [13] is -8.43% (active); in test [14] it was -27% (active); in [15] it was 25.5%; in test [16], 14%; in test [17], 15.6%.
As to `COC(=O)[C@@H](C)C[C@H](Cc1ccccc1)NC(=O)c1csc([C@@H](C[C@H](C(C)C)N(C)C(=O)[C@@H](NC(=O)[C@H]2CCCN2C)C2CC2)OC(C)=O)n1`, the growth in [1] is 12.3%; in test [2] it was 11.2%; in [3], 13.9%; in test [4] it was 33.4%; in test [5] it was 46.8%; in test [6], 51.6%. Besides, the growth in test [7] is 25.7%; in test [8], 27.1%; in [9] it was -34.5% (active); in [10] it was 3.36% (active); in test [11], 12.4%; in test [12], 40.9%. For the same compound, the growth was -9.2% (active) in [13]; 30.6% in [15]; 21.7% in test [18]; 1.11% (active) in test [19]; 14.8% in test [16]; 1.92% (active) in test [17].
As for `COc1cccc(/C=C/[N+](=O)[O-])c1`, the growth is 50.4% in test [1]; -21.6% (active) in test [2]; -21.2% (active) in test [3]; 79.6% in [4]; 92.8% in [5]; 104% in test [6]. Besides, the growth was 94.4% in test [7]; 55.8% in [8]; 75.2% in [9]; 95% in test [10]; 92.6% in [11]; 41.7% in [12]. For the same compound, the growth in test [13] was 29.5%; in test [14], -25.3% (active); in test [15], 77.5%; in test [19], -60.9% (active); in test [16], -87.9% (active); in test [17], 15.6%.
As for `CC[C@H](C)[C@H](NC(=O)NC(C)(C)C)C(=O)N(C)[C@H](C[C@@H](OC(C)=O)c1nc(C(=O)N[C@@H](Cc2ccccc2)C[C@H](C)C(=O)OC)cs1)C(C)C`, the growth in [1] was 17.4%; in test [2], 10.6%; in test [3] it was -3.75% (active); in test [4], 18%; in test [5], 34.8%; in [6], 36.2%. The growth in test [7] is 14.9%; in test [8], 24.5%; in [9], -16.8% (active); in test [10] it was 3.72% (active); in test [11] it was 23.3%; in test [12], 53.5%. The growth in [13] is -14.6% (active); in test [14] it was -44.9% (active); in test [15] it was 20.5%; in [19], 1.01% (active); in test [16], 20%; in test [17], 13.8%.
Consider `CC(=O)O[C@H](C[C@H](C(C)C)N(C)C(=O)[C@@H](NC(=O)[C@H]1CCCCN1C)C(C)C)c1nc(C(=O)NC2CCC(C(=O)O)CC2)cs1` (some centres not stated), for which the growth was 30.9% in [1]; 22.3% in test [2]; 23.8% in [3]; 59.9% in test [4]; 85.7% in test [5]; 72% in [6]. Moreover, the growth in test [7] was 50.9%; in test [8] it was 52.9%; in test [9], 2.22% (active); in [10] it was 24.2%; in test [11] it was 96.8%; in test [12] it was 50.4%. Also, the growth in test [13] was 45.6%; in test [15], 32.6%; in test [18] it was 18.5%; in test [19], 34.8%; in test [16], 83.7%; in test [17] it was 39.2%.
On to `CC(C)=CCC/C(C)=C/C=N\N=C(/N)N[N+](=O)[O-]`, for which the growth in test [1] was 90.9%; in test [2] it was 83.6%; in test [3], 93.6%; in test [4], 104%; in test [5], 103%; in test [6], 93.4%. In addition, the growth in test [7] is 98.9%; in [8], 99.5%; in test [9], 101%; in [10] it was 99.8%; in test [11] it was 102%; in test [13], 92.8%. Further, the growth was 94% in test [14]; 106% in [15]; 81.1% in [18]; 91.1% in [19]; 108% in test [16]; 95.7% in [17].
Turning to `C[C@@H]1CCC2[C@@H](C)[C@H](OC(=O)CCC(=O)NCCNC(=O)Cc3cc(=O)oc4cc(N(C)C)ccc34)O[C@@H]3O[C@]4(C)CC[C@@H]1C23OO4` (some centres not stated), the growth is 31.3% in test [1]; -16.8% (active) in [2]; 15.1% in [3]; 23.8% in [4]; 49% in [5]; 49.1% in test [6]. The growth was 92.3% in test [7]; 55% in [8]; 37.7% in test [9]; 49.5% in test [10]; 16.6% in [11]; 41% in test [12]. In addition, the growth was 19.2% in test [14]; 25.3% in test [15]; 35.9% in [18]; 10.1% in test [19]; 50.2% in test [16]; 22.2% in test [17].
For the compound `O=C(N/N=C\c1ccc(N(CCCl)CCCl)cc1)c1cccc([N+](=O)[O-])c1`, the growth was 89.7% in test [1]; 103% in test [2]; 95.6% in test [3]; 63.4% in [4]; 109% in test [5]; 87% in [6]. Moreover, the growth is 82.7% in [7]; 76.8% in test [8]; 83.2% in test [9]; 64.2% in [10]; 88.1% in test [11]; 96% in test [13]. Moreover, the growth is 105% in test [14]; 100% in test [15]; 79.9% in [18]; 97% in [19]; 101% in test [16]; 93.6% in test [17].
As for `C=CCc1cc2c(cc1OCC)OCO2`, the growth in test [1] was 113%; in [2], 126%; in test [3], 112%; in test [4], 103%; in [5], 95.7%; in test [6], 108%. Besides, the growth was 80.3% in test [7]; 121% in test [8]; 107% in test [9]; 93.2% in [10]; 105% in test [11]; 82.6% in test [13]. Moreover, the growth in test [14] was 109%; in [15] it was 102%; in test [18], 90.9%; in test [19] it was 85.5%; in test [16], 93.8%; in [17] it was 104%.
With `COc1ccc(C(=O)c2sc3nc4c(cc3c2N)N2CCC4CC2)cc1OC`, the growth in test [1] was 77.3%; in test [2], 83.4%; in test [3], 51.4%; in test [4], 85.7%; in test [5], 107%; in test [6], 85.7%. For the same compound, the growth in test [7] was 96.2%; in test [8], 104%; in test [9], 100%; in test [10], 100%; in test [11], 79.4%; in test [13], 81.5%. The growth in test [14] was 99.9%; in [15], 126%; in [18], 84.5%; in test [19], 86.2%; in test [16], 109%; in test [17], 97.7%.
On to `CC(CO)NC1CCCCC1` (configuration not stated), for which the growth is 98.9% in test [1]; 104% in [2]; 112% in [3]; 103% in test [4]; 102% in [5]; 102% in test [6]. Besides, the growth in test [7] was 111%; in test [8], 102%; in test [9] it was 115%; in test [10], 115%; in test [11], 116%; in test [13], 106%. Further, the growth was 112% in test [14]; 105% in [15]; 109% in [18]; 105% in test [19]; 106% in [16]; 114% in test [17].
With `COc1cc([N+](=O)[O-])c2nc(C)ccc2c1[N+](=O)[O-]`, the growth was 98.2% in test [1]; 82.2% in test [2]; 80.7% in [3]; 89.1% in test [4]; 131% in [5]; 103% in test [6]. Further, the growth in [7] was 119%; in [8] it was 109%; in test [9] it was 44.2%; in test [10], 106%; in test [11], 105%; in test [13], 97.4%. Besides, the growth in test [14] is 71.3%; in [15], 72.7%; in [18], 69.1%; in [19] it was 63.5%; in test [16], 107%; in [17] it was 79.8%.
In the case of `CN(C)C(=O)Oc1ccccc1`, the growth in test [1] was 110%; in [2], 109%; in [3], 104%; in test [4], 102%; in [5], 82.4%; in test [6], 101%. Moreover, the growth in test [7] was 103%; in test [8], 108%; in test [9] it was 120%; in [11] it was 98.2%; in test [12], 105%; in test [13], 118%. Further, the growth was 112% in test [14]; 93.8% in test [15]; 104% in test [18]; 104% in test [19]; 102% in test [16]; 110% in test [17].
For the compound `C/C(=C\c1ccn(-c2ccc(N)cc2)n1)[C@@H]1C[C@@H]2O[C@]2(C)CCC[C@H](C)[C@H](O)[C@@H](C)C(=O)C(C)(C)[C@@H](O)CC(=O)O1`, the growth in test [1] was 13.3%; in test [2], 19%; in test [3] it was 15.6%; in test [4], 29.5%; in test [5], 32.9%; in test [6] it was 67.4%. Moreover, the growth was 45.1% in [7]; 40.3% in test [8]; 2% (active) in test [9]; 17.8% in test [10]; -2.72% (active) in test [11]; 42.7% in test [12]. For the same compound, the growth in test [13] is 26.9%; in test [15], 38.3%; in test [18] it was 19.1%; in test [19], 10.4%; in test [16], -0.702% (active); in [17], 15%.
With `O=C(O)C(Cl)(Cl)C(F)(F)F`, the growth in test [1] was 112%; in test [2] it was 122%; in test [3], 108%; in test [4], 112%; in test [5], 103%; in test [6], 104%. For the same compound, the growth in [7] is 110%; in test [8], 104%; in [9], 101%; in test [10] it was 95.9%; in test [11] it was 102%; in [12], 106%. Also, the growth in test [13] is 96.9%; in test [15] it was 94.7%; in [18], 99.6%; in [19], 105%; in test [16] it was 99.9%; in [17] it was 102%.
For `O=C(NCCN1CC1)C(=O)NCCN1CC1`, the growth is 55.3% in [1]; 19% in test [2]; 98.5% in [3]; 69.3% in test [4]; 104% in test [5]; 106% in [6]. Also, the growth in test [7] is 98%; in test [8] it was 78.5%; in [9], 99.6%; in [10], 107%; in [11] it was 79.5%; in [12] it was 88.2%. Moreover, the growth is 88.7% in [13]; 84.7% in test [15]; 65.8% in [18]; 87.9% in test [19]; 89.1% in [16]; 97.8% in [17].
